Source: PubChem
KCNQ2 block: rat KCNQ2 potassium channel inhibitors, primary screen, cell-based, CHO-K1, FluxOR thallium flux, B-score | B-score at 10 µM | 310,000 compounds, 1.1% hits | Potassium voltage-gated channel subfamily KQT member 2 (Rattus norvegicus), O88943 | 20 min; hits give low values | AID 2156, 2009;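 active = fluorescence ratio B-score at most minus 3 library SDs, with starting brightness B-score within 2 library SDs, cut at about -5.5 in these data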
Target sequence (O88943 whole entry, looked up): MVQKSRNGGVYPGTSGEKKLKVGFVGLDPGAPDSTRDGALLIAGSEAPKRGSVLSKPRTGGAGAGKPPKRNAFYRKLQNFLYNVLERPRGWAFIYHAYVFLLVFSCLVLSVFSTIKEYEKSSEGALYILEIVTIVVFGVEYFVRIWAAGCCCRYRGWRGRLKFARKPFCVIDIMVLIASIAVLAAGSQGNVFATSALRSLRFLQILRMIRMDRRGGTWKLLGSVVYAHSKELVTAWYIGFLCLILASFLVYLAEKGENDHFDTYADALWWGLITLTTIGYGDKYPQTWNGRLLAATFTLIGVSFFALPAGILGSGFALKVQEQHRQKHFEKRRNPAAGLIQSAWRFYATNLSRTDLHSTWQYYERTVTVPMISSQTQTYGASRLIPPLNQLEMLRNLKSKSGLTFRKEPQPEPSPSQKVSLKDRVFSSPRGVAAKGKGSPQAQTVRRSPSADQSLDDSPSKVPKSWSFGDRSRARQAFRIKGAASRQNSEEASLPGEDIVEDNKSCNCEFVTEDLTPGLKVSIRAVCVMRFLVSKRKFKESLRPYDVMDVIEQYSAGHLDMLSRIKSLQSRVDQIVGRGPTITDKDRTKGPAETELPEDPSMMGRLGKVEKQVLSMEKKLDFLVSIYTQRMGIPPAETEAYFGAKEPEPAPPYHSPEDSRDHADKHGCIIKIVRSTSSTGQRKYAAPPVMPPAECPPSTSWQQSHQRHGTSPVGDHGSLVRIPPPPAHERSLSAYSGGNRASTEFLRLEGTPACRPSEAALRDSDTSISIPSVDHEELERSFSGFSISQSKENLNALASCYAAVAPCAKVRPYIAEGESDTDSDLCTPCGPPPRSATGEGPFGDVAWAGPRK
KCNQ2 enhance: potentiators of rat KCNQ2 potassium channel. CHO-K1 KCNQ2, FluxOR thallium flux fluorescence; hits give high values. B-score at 10 µM. 310,000 compounds, 0.54% hits;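 active = fluorescence ratio B-score at least 3 SD of library B-scores, with initial fluorescence B-score within 3 of them, cut at about 5.3 in these data; same plate scores as AID 2156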;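 note: B-score of peak minus minimum over baseline fluorescence ratio after K+ and Tl+ stimulus; positive B-score means potentiation of KCNQ2 with more thallium influx and brighter signal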
Of the large screens only hits and unclear results are named; the others gave an inactive call. Only some compounds are listed: those with a hit (about 1.6% of all), similar ones and a draw of the others.

Cc1ccc(OCc2cc(C(=O)NC(C)Cc3cccc(C)n3)no2)cn1 (configuration not stated)	none
Nc1c(C(=O)NCc2ccc(Cl)cc2)sc2nc3c(c(C(F)(F)F)c12)CCC3	KCNQ2 block -6.1
CC(C)(C)c1nnc(NS(=O)(=O)c2cc(Cl)ccc2Cl)s1	none
CN(CCOc1ccc(Br)cc1)C(=O)CNC(=O)c1ccc2ccccc2c1	KCNQ2 block -6.5
O=C(CCl)Nc1c2c(nn1-c1ccccc1)CSC2	none (no result: KCNQ2 enhance)
CC1CN(C(=O)N2c3ccccc3Sc3ccccc32)CC(C)O1 (configuration not stated)	KCNQ2 block -6.23
CN1CCN(C2=C(Cl)C(=O)C(c3cnc(N4CCCCC4)s3)=C(Cl)C2=O)CC1	KCNQ2 block -8.98
O=C(COc1c(Br)cc(Br)c2cccnc12)N1CCCCC1	none
O=C(C1CC1)N(CCN(Cc1ccccc1)C(=O)C1CC1)Cc1ccccc1	KCNQ2 block -7.14
CCN(CC)C(=O)c1cc2c(=O)oc3ccccc3c2s1	KCNQ2 block -6.9
Cc1cccc(C)c1OCc1cc(C(=O)N2CCC(C3CCCCC3)C2)no1 (configuration not stated)	none (no result: KCNQ2 enhance)
CCc1ccc(C2C(C#N)=C(N)OC3=C2C(=O)CCC3)s1 (configuration not stated)	none
COc1ccc(N(CC(=O)N2CCN(c3cccc(C)c3C)CC2)S(=O)(=O)c2c(C)noc2C)cc1	none
Oc1ccc(Cl)cc1Nc1nc(NCC2CCCO2)c2ccccc2n1 (configuration not stated)	none
O=C(NC1=C(NC2CCS(=O)(=O)C2)C(=O)c2ccccc2C1=O)c1ccccc1 (configuration not stated)	KCNQ2 enhance 6.2
CC(C)N(C(=O)COC(=O)c1cccc(N(C)C)c1)c1ccccc1	none (no result: KCNQ2 enhance)
COc1ccc(NC(=O)/C(=C\c2cc(OC)c(OC)cc2[N+](=O)[O-])NC(=O)c2ccccc2)cc1	KCNQ2 block -7.16
CCn1c2ccccc2c2cc(NC(=O)C(C)Oc3ccccc3)ccc21 (configuration not stated)	none (no result: KCNQ2 enhance)
CCCN(CC1CC1)C(=O)CSc1ncnc2sc(C)c(C)c12	KCNQ2 block -6.31
Cc1ccccc1NC(=O)c1cc(C(=O)c2cc(Cl)ccc2O)cn(-c2ccccc2C)c1=O	KCNQ2 block -5.6
COc1ccc(OC)c(C(=O)CSc2nnc(Cc3cccs3)n2CCc2ccccc2)c1	KCNQ2 block -7.1
CC(OC(=O)/C=C/c1ccc2ccccc2n1)C(=O)NCc1ccccc1 (configuration not stated)	none
NC(CCCCc1ccccc1)c1cccc2ccccc12 (configuration not stated)	none (no result: KCNQ2 enhance)
COc1cccc(/C=N/NC(=O)CSc2nnc(C)n2-c2ccccc2)c1O	none (no result: KCNQ2 enhance)
CN1CCN(S(=O)(=O)c2cccc(C(=O)Nc3ccccc3N3CCCCC3)c2)CC1	KCNQ2 block -6
O=C(CSc1nc(N2CCCCC2)nc(N2CCCCC2)n1)N1CCc2ccccc21	KCNQ2 enhance 13.7
COc1ccc(S(=O)(=O)N(C(=O)c2ccncc2)c2ccc3oc4c(c3c2)CCCC4)cc1	KCNQ2 block -5.7
CCOC(=O)CCCCCNC(=O)c1ccc(F)cc1F	none
CC(C)(C)NC(=O)CSc1nnc(-c2ccccn2)n1Cc1ccccc1	KCNQ2 enhance 8.14
COCc1cc(CN2CCN(C)CC2)c(O)c2ncccc12	none (no result: KCNQ2 enhance)
CCOC(=O)c1c(C)n(-c2ccc(C)cc2)c2ccc(OCC(O)CNCC3CCCO3)cc12 (configuration not stated)	KCNQ2 block -6.3
CCN(Cc1ccccc1)C(=O)C1CCN(CC2CC=CCC2)CC1 (configuration not stated)	none (no result: KCNQ2 enhance)
COc1ccccc1-n1c(=S)sc2c(=O)n(Cc3ccco3)c(SC)nc21	KCNQ2 block -6.9
O=C(Nc1ccccc1N1CCCC1)c1ccccc1Cl	KCNQ2 block -6.1
CC1(C)CCc2cc(CN3CCN(c4ccccn4)CC3)ccc2O1	none
CCN(CC)S(=O)(=O)c1ccc2[nH]c(=O)cc(C(=O)NCC3CCCO3)c2c1 (configuration not stated)	none
CCOC(=O)c1c(NC(=S)NCCc2ccccc2)sc2c1CC(C(C)C)OC2 (configuration not stated)	KCNQ2 enhance 7.5
Cc1ccc(N(CCC#N)C(=O)COC(=O)C2CCN(S(=O)(=O)c3ccc(C)c(C)c3)CC2)cc1	none (no result: KCNQ2 enhance)
O=C(Cc1ccccc1)Nn1c(-c2ccccc2F)nc2ccccc2c1=O	KCNQ2 enhance 9.4
CC(Oc1ccccc1F)C(=O)NNC(=O)CC(C)c1ccccc1 (configuration not stated)	none
CCc1cc2ccc(C)c(C)c2nc1SCC(=O)Nc1cc(C)on1	none
O=C(CCC1CCCC1)Nc1ccccc1-c1ccccc1	KCNQ2 enhance 23
CC(C)Cn1c(-c2ccco2)csc1=Nc1cccnc1	KCNQ2 block -6.35
Nc1ccc2nc(SCc3ccc([N+](=O)[O-])cc3)sc2c1	none (no result: KCNQ2 enhance)
Cc1ccc(S(=O)(=O)N2CCOCC2)cc1C(=O)Nc1nc2ccccc2[nH]1	none
COc1ccc(S(=O)(=O)N2CCCC2)cc1OC	none
CCn1c(=O)n(CC(=O)NCC2CCCO2)c(=O)c2c3c(sc21)COC(C)(C)C3 (configuration not stated)	none (no result: KCNQ2 enhance)
CC1CN(C(=O)CCNC(=O)c2ccc(Cl)cc2)CC(C)O1 (configuration not stated)	none (no result: KCNQ2 enhance)
O=C(Nc1cc(C(F)(F)F)ccc1N1CCCCC1)c1cccc([N+](=O)[O-])c1	none
CC1CCN(S(=O)(=O)CCNC(=O)c2ccc(F)cc2)CC1	none
COc1ccc(S(=O)(=O)N2CCC(C(=O)NCCC(=O)NCc3ccccc3OC)CC2)cc1	none (no result: KCNQ2 enhance)
CNc1c(NS(=O)(=O)c2ccc(CC(C)C)cc2)c(=O)oc2ccccc12	none
CC1Sc2ccc(S(=O)(=O)N3CCC(C(=O)Nc4cccc(Cl)c4)CC3)cc2NC1=O (configuration not stated)	none
CCn1nc(C)c(C(=O)Nc2cc(Oc3cc(C)cc(C)c3)cc([N+](=O)[O-])c2)c1C	KCNQ2 block -5.6
COc1ccc(NC(=O)c2cn(-c3ccccc3)nc2-c2cc3ccccc3o2)cc1	KCNQ2 block -6.01
CCCCCN(C(=O)CCC(=O)OC(C)C(=O)Nc1cccc(C#N)c1)c1c(N)n(CCCC)c(=O)[nH]c1=O (configuration not stated)	none (no result: KCNQ2 enhance)
Cc1ccc(SCC(=O)OCC(=O)N(CC(C)C)c2c(N)n(Cc3ccccc3)c(=O)[nH]c2=O)c(C)c1	none
Cc1cccc(N2CCN(S(=O)(=O)c3ccc(-c4ccc(=O)[nH]n4)o3)CC2)c1C	none (no result: KCNQ2 enhance)
O=C(Nc1cccnc1)c1cc(-c2ccc(Br)cc2)nc2ccccc12	KCNQ2 block -6.3
CCN(C(=O)COC(=O)c1ccc2c(=O)n3c(nc2c1)CCC3)C1CCS(=O)(=O)C1 (configuration not stated)	none
CCn1c2ccccc2c2cc(NC(=O)COC(=O)c3cc(Cl)c(N)cc3OC)ccc21	none (no result: KCNQ2 enhance)
O=C(CSc1ncnc2c1cnn2CCc1ccccc1)Nc1cccc(C(F)(F)F)c1	KCNQ2 block -6.73
CCOc1nc2cnccc2n(CC(=O)Nc2cccc(C)c2)c1=O	none
CCNc1oc(-c2cccc3ccccc23)nc1C#N	none (no result: KCNQ2 enhance)
Cc1cc(C)c2c(c1)NC(c1cc3c(cc1Br)OCO3)C1CC=CC21 (configuration not stated)	none (no result: KCNQ2 enhance)
CCC(=O)Nc1ccc(NC(=O)CSc2nnc(-c3ccco3)n2CC)cc1	none
